Screens: PubChem, several laboratories
GDH-TPI counter-1: counter-screen for M. tuberculosis FBA inhibitors: GDH-TPI coupled enzymes. GDH-TPI coupled enzyme counterscreen, NADH absorbance. inhibition, % at 4.8 µM. 360,000 tested, 1.2% active; in the data active = inhibition above about 30%;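 also: 0% = DMSO wells and 100% = wells lacking the enzyme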
Rv3671c protease: inhibits the M. tuberculosis serine protease Rv3671c. 320,000 tested, 0.048% active. inhibition, % at 5.96 µM. AID 2606; in the data active = inhibition above about 38%;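 also: extracellular domain of Rv3671c used as enzyme; 0% = enzyme with DMSO and 100% = no enzyme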
UGM FP inh: Mtb UDP-galactopyranose mutase inhibition. P9WIQ1. purified UGM, fluorescence polarization probe displacement. inhibition, % at 10 µM. 320,000 tested, 0.06% active. AID 504406; in the data active = inhibition above about 10%, passing the limit was not always enough
FBA Mtb inh: Mtb fructose-bisphosphate aldolase inhibition | AID 588726 | purified M. tuberculosis FBA, fluorescence read-out | inhibition, % at 1 µM | 360,000 tested, 2.3% active;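 also: 0% = vehicle and 100% = reference inhibitor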
Target sequence (P9WQA3 whole entry, looked up): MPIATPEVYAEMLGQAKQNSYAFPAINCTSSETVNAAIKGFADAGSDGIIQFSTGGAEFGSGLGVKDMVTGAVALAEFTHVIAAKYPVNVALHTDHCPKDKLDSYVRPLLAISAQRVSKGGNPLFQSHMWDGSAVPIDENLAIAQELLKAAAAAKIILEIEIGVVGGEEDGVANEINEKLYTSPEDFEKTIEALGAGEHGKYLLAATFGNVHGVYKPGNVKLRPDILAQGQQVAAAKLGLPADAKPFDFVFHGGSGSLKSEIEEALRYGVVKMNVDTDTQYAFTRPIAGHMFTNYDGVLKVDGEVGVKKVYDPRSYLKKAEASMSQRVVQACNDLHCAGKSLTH
FadD28 FP inh: M. tuberculosis FadD28 bisubstrate binding inhibition; FadD28 bisubstrate probe binding, fluorescence polarization; inhibition, % at 12.5 µM; 360,000 tested, 0.22% active; AID 588549; in the data active = inhibition above about 8.5%, passing the limit was not always enough
Mtb betalactam: beta-lactam sensitization of Mtb H37Rv | M. tuberculosis H37Rv growth with meropenem, percent inhibition | inhibition, % at 25 µM | 330,000 tested, 0.27% active | AID 434955; call rule not given here;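 also: growth measured after seven days incubation then overnight dye step; 0% = bacteria only wells and 100% = bacteria with antibiotic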
Mtb FBA inh conf: confirmation of M. tuberculosis fructose-bisphosphate aldolase inhibitors. shares compounds with FBA Mtb inh. purified M. tuberculosis FBA, fluorescence read-out. inhibition, % at 1 µM. 5,600 tested, 78% active. AID 651616;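 also: 0% = vehicle wells and 100% = reference inhibitor wells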
GDH-TPI counter-2: inhibits GDH-TPI coupling enzymes, flagging Mtb FBA hits | shares compounds with FBA Mtb inh | GDH-TPI coupled enzyme counterscreen, fluorescence | inhibition, % at 1 µM | 5,600 tested, 81% active | AID 652141; in the data active = inhibition above about 10%
The depositor's hits bear a star; x = no result shown; + = active, no number. In the library only some 3.7% were active in any assay of this set; here they are far more common. Rule as the data show it, unless noted: active = inhibition above about 27%; inactive = the rest.

SMILES	GDH-TPI counter-1	Rv3671c protease	UGM FP inh	FBA Mtb inh	FadD28 FP inh	Mtb betalactam	Mtb FBA inh conf	GDH-TPI counter-2
CCOC(CCNC(=O)c1cn(CCOC)c(=O)c2c1c1ccccc1n2C)OCC	5.2	1.6	-0.1	29.8*	-2.3	-1.2	77.2*	65.8*
Cc1ccc(-c2cc(-c3ccccc3)cc(-c3ccccc3)[n+]2-c2ccccc2C(=O)O)cc1	16.4	-0.6	-0.8	54.0*	-2.7	99.9	9.6	3.3
CCOC(=O)c1ccccc1NC(=O)c1cccnc1	4.3	1.1	-0.2	7.0	-0.4	23.6	x	x
c1ccc2[nH]cnc2c1	15.9	5.0	1.6	4.7	0.2	1.0	x	x
Cc1nc2ccc(-c3nc4cc(N)ccc4o3)cc2[nH]1	21.4	-3.7	2.0	12.4	-11.2	-0.7	x	x
COC(=O)c1ccc(C(=O)OC)c(NC(=S)N2CCCCC2C)c1 (stereo unspecified)	2.2	-0.8	-0.8	100.0*	-3.8	-2.4	59.9*	58.7*
CCOc1ccc2nc(NCCNC(=O)C3CC3)c(C)cc2c1	12.7	3.4	-1.0	21.5	-0.1	-11.3	x	x
Cc1ccsc1C1NC(=O)c2c(sc3c2CCN(C)C3)N1 (stereo unspecified)	11.5	-2.7	-2.3	43.5*	0.6	9.0	-5.3	-5.2
Cc1ccc(Oc2nc3ccccn3c(=O)c2/C=C(\C#N)C(=O)NC2CCS(=O)(=O)C2)cc1 (stereo unspecified)	-2.4	9.2	-4.3	11.1	-3.6	-9.4	x	x
CCN(CC)CCCNc1nc(C)cc(COC)c1C#N	5.7	2.9	1.2	75.8*	-1.0	-9.2	114.4*	102.6*
O=C(Nc1cccc2ccccc12)C(=O)C1C(=O)Nc2ccccc21 (stereo unspecified)	26.2	8.0	-1.0	21.2	0.4	5.5	x	x
Cc1nn(CCc2nn[nH]n2)c2nc(C(F)(F)F)cc(C(F)(F)F)c12	-10.5	0.3	1.7	39.2*	-1.5	24.2	x	+
COc1ccc(NC(=O)CN(C)CC(=O)N2CCCCCC2)cc1	6.6	x	x	5.0	-0.7	x	x	x
CCCCc1c(C)c2ccc(OCC(C)=O)cc2oc1=O	3.4	-0.4	-1.2	72.4*	-1.2	62.3	2.7	6.3
c1csc(-c2nc3ccccc3s2)c1	7.3	-0.3	-0.7	39.4*	-1.0	4.0	-1.4	-3.4
COc1ccc(-c2nc3ccccc3s2)cc1NC(C)=O	39.0*	4.2	0.0	72.7*	-2.7	-6.4	138.3*	117.7*
CSc1ccc(-c2cc3c(c4c2ccn4C)C2CCC3O2)cc1 (stereo unspecified)	x	x	x	100.7*	7.4	x	14.0	11.5*
COc1ccc(CC(=O)Nc2c3c(nn2C(C)(C)C)CS(=O)(=O)C3)cc1OC	7.2	8.2	5.1	0.2	-0.2	0.0	x	x
COc1ccc(OCC(=O)Nc2cc(-c3nn(C)c(=O)c4ccccc34)ccc2N2CCOCC2)cc1	-1.6	5.8	3.6	27.3*	-0.3	-0.5	6.4	-2.5
Cn1ccc2c(-c3ccc4c(c3)OCCO4)cc3c(c21)C1CCC3C1 (stereo unspecified)	x	x	x	1.0	0.1	x	x	x
Cc1sc(NC(=O)/C=C/c2ccc3c(c2)OCO3)nc1-c1ccccc1	12.9	-44.2	-2.2	4.0	-4.7	30.7	x	x
COc1ccc(-c2cc(C(=O)NC3CC3)c3ccccc3n2)cc1	0.8	3.2	-2.5	46.1*	-4.6	7.3	104.4*	87.6*
COc1cccc(NS(=O)(=O)c2ccc(-n3cccn3)cc2)c1	5.6	-12.9	-1.0	0.5	-0.9	-6.9	x	x
Oc1ccc(-c2nc3ccccc3s2)cc1	12.1	10.0	1.4	94.4*	-2.2	81.8	75.4*	63.2*
CC(=O)N1CCN(C(=O)CSc2cc(C)c(Br)cc2C)CC1	5.0	4.7	-2.6	0.2	-1.7	-8.9	x	x
SMILES	GDH-TPI counter-1	Rv3671c protease	UGM FP inh	FBA Mtb inh	FadD28 FP inh	Mtb betalactam	Mtb FBA inh conf	GDH-TPI counter-2
CC(C)Cc1cc(-c2ccco2)c(C#N)c(N)n1	6.1	-3.2	4.1	53.5*	-0.6	-3.3	168.9*	145.1*
C=CCOc1cccn2c(N(C)C(=O)c3ccccc3F)c(CC)nc12	12.4	x	x	-3.0	-3.1	x	x	x
CCOC(=O)Nc1cc2c(C)cc(=O)oc2cc1C	7.8	-5.0	2.1	28.4*	-0.4	-8.3	53.6*	42.0*
c1ccc(Cn2c(-c3ccccc3)nc3nc4ccccc4nc32)cc1	43.2*	-9.6	-0.4	56.3*	-0.9	-2.6	161.1*	132.0*
CC(C)(C)OC(=O)N(Cc1ccccc1)Cc1cccc(OCc2cccc(NC(=O)c3ccccc3)c2)c1	7.3	x	x	-0.1	0.1	x	x	x
O=C(COc1ccc2c(c1)C(=O)CC1(CCCCC1)O2)NCc1ccccn1	14.0	1.7	-0.6	37.5*	-0.7	-6.0	82.2*	57.7*
O=C1NC(Cc2ccccc2)c2nc3ccccc3c(=O)n2-c2cc3ccccc3cc21 (stereo unspecified)	-5.2	x	x	-0.6	-2.6	x	x	x
Cc1nn(-c2ccccc2)c2sc(C(=O)N(CC(=O)NC3CCCC3)Cc3ccco3)cc12	14.2	x	x	6.2	-2.7	x	x	x
Cc1c(C(=O)NCc2cccs2)sc(=O)n1Cc1ccc(S(=O)(=O)N(C)C)cc1	12.0	x	x	-1.9	-6.5	x	x	x
Cc1cc(-c2nc3ncccc3o2)ccc1NC(=S)NC(=O)c1ccco1	10.5	1.2	-0.7	32.9*	-0.8	4.2	39.4*	32.2*
CN1C(=O)c2ccccc2N(C)C1c1cccc(O)c1 (stereo unspecified)	-1.5	-1.0	3.4	58.6*	-4.4	-2.8	0.0	-4.2
COC(=O)c1cc(COc2ccc3ccc(=O)oc3c2)c(C)o1	18.6	-5.6	-4.2	36.0*	-2.8	2.6	7.8	1.1
Cc1occc1C(=O)Nc1cccc(Cl)c1Cl	4.2	-1.4	-1.2	-1.1	-0.9	-3.2	x	x
CC1(C(=O)Nc2ccc3c(c2)OCCO3)CCN1C(=O)C1(c2ccc(Cl)cc2)CCC1 (stereo unspecified)	-0.9	x	x	2.9	-0.3	x	x	x
Cc1cc(NC(=O)CCC(=O)N(c2ccccc2C)C(C(=O)NC2CCCC2)c2ccccc2)no1 (stereo unspecified)	8.4	3.2	-2.8	86.4*	-1.5	8.8	+	167.0*
Nc1c(O)cccc1C(=O)O	1.4	-63.8	0.4	39.7*	-1.4	-1.5	+	192.6*
COc1cc2[nH]c(C(=O)N3CCN(c4ccccc4F)CC3)cc2c(OC)c1OC	11.0	-2.8	-1.6	44.5*	0.2	0.6	+	+
